Assay outcomes: PubChem, National Center for Advancing Translational Sciences (NCATS)
HPGD block = qHTS Assay for Inhibitors of HPGD (15-Hydroxyprostaglandin Dehydrogenase) | Potency, µM, for the others: top-dose activity change, negative = inhibition, usual class: inhibitors | AID 894, 2007 | purified HPGD, NADH fluorescence kinetic, PGE2 substrate | 4.3% of 150,000 active | 15-hydroxyprostaglandin dehydrogenase [NAD(+)] (Homo sapiens), P15428; active = well fitted inhibition curve with a large enough effect, not every such curve was filed as active; inconclusive = small, poorly fitted or top-dose-only effect, or another doubt; inactive = no such curve, though single readings can be large or run the other way; also: potency is read from the fitted curve at half-maximal effect; % is scaled to controls: 0 for no effect and ±100 for the full control effect
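20 nM HPGD preincubated 15 min at room temperature with compound in 50 mM Tris-HCl pH 8, 0.01% Tween 20. Started with 1 mM NAD+ and 30 uM prostaglandin E2; NADH fluorescence (360/450 nm) read 5 times over 30-s intervals, last minus first.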
HTT aggregate = qHTS Multiplex Assay to Identify Dual Action Probes in a Cell Model of Huntington: Aggregate Formation (GFP); PC12 HttQ103-GFP aggregates, Acumen cytometry, 40 h; Potency, µM (series often up to 46.1 µM), inactives show at the highest dose activity change, negative = inhibition, actives largely listed as inhibitors; 1.1% of 220,000 active; AID 1688, 2009; also: potency is read from the fitted curve at half-maximal effect; % is scaled to controls: 0 for no effect and ±100 for the full control effect; nearly all actives have a fitted effect of over 60% in size
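PC12 cells with ecdysone-inducible HTT exon1 Q103-GFP, induced by 100 nM tebufenozide, given compounds in a concentration series. GFP aggregates (1–25 um, 6 SD above background) counted in lysates by laser-scanning cytometry, 488 nm excitation.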
JMJD2E inh = qHTS Assay for Inhibitors of Human Jumonji Domain Containing 2E (JMJD2E); Lysine-specific demethylase 4E (Homo sapiens), B2RXH2; Potency, µM (titrated, usually from 57.1 µM), without a hit: top-dose activity change, negative = inhibition, actives largely listed as inhibitors; JMJD2E catalytic domain, FDH-coupled NADH fluorescence (FDH is formaldehyde dehydrogenase); 1.6% of 230,000 active; active = well fitted inhibition curve with a large enough effect, not every such curve was filed as active; inconclusive = small, poorly fitted or top-dose-only effect, or another doubt; inactive = no such curve, though single readings can be large or run the other way;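 also: potency is read from the fitted curve at half-maximal effect; 0% = wells with enzyme and -100% = buffer wells without enzyme; nearly all actives have a fitted effect of over 50% in size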
Target sequence (B2RXH2 1-337 limits assumed): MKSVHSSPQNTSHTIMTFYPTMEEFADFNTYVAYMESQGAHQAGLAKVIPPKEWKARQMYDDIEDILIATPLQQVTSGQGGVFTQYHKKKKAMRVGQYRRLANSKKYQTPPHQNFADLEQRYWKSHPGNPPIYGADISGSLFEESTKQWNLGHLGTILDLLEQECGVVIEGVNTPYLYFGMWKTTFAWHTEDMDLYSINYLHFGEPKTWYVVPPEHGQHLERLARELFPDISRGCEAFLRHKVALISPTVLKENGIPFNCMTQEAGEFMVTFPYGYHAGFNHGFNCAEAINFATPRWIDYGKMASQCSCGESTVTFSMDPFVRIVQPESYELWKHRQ
ALDH1A1 block = qHTS Assay for Inhibitors of Aldehyde Dehydrogenase 1 (ALDH1A1); Purified ALDH1A1, NADH fluorescence, propionaldehyde substrate; Aldehyde dehydrogenase 1A1 (Homo sapiens), P00352; Potency, µM (titrated, usually from 75.3 µM), inactives show at the highest dose activity, negative = inhibition, usual class: inhibitors; 7.3% of 220,000 active; active = well fitted inhibition curve with a large enough effect, not every such curve was filed as active; inconclusive = small, poorly fitted or top-dose-only effect, or another doubt; inactive = no such curve, though single readings can be large or run the other way;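 also: potency is read from the fitted curve at half-maximal effect; plate controls were no enzyme wells and a reference inhibitor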
Target sequence (P00352 whole entry, looked up): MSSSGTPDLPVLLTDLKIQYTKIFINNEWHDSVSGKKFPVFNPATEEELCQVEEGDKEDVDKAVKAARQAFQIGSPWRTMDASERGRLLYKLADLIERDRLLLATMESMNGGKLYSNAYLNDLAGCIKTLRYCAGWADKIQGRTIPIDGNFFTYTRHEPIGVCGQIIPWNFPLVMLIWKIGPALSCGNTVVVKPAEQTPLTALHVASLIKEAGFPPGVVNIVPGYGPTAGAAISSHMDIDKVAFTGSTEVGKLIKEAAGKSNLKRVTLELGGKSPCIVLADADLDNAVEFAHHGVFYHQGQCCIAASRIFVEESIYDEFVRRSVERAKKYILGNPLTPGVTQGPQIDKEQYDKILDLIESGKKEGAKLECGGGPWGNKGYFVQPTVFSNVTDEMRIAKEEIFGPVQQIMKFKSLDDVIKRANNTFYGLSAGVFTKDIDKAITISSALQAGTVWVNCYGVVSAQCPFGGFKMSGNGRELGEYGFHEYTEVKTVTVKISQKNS
CBFb-RUNX1 inh = qHTS Assay for Compounds Blocking the Interaction Between CBF-beta and RUNX1 for the Treatment of Acute Myeloid Leukemia; Potency, µM (doses to about 59.8 µM), inactives show at the top dose activity, negative = inhibition, most hits filed as inhibitors; 230,000 tested, under 10 active; AlphaScreen CBFb-His/RUNX1-biotin binding, biochemical; AID 1477, 2009; also: % of control where 0% means no effect
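Compounds were screened at multiple concentrations against a preformed CBF-beta(His)/RUNX1(biotin) complex (30 nM of each) for 15 min at room temperature, followed by 90 min with nickel and streptavidin beads and AlphaScreen reading.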
HTT cytoprotect = qHTS Multiplex Assay to Identify Dual Action Probes in a Cell Model of Huntington: Cytoprotection (ATP); PC12 HTT-Q103 induced, cytoprotection, ATP luminescence, 40 h; Potency, µM (highest dose often 56.4 µM), for the others: cytoprotection (ATP increase), actives largely listed as activators; 0.14% of 230,000 active; also: potency is read from the fitted curve at half-maximal effect; % of control where 0% means no effect; nearly all actives have a fitted effect of over 45% in size
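PC12 cells with ecdysone-inducible HTT exon 1 Q103-GFP, induced with 100 nM tebufenozide and co-treated with library compounds in a dose series (1536-well, 1500 cells/well). Cytoprotection read as ATP content by ATPlite luminescence.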
An asterisk follows results filed as active; u = inconclusive; x = not tested or not shown; [ ] = remark or other dose. In the library only some 9.8% were active in any assay of this set; here they are far more common. Unless noted, calls follow the shape of the dose curve; as a rule, active = well fitted curve in the direction sought with a large enough effect; inconclusive = small, poorly fitted or top-dose-only effect, or another doubt; inactive = no such curve, though single readings can be large; an effect the other way counts as inactive or inconclusive.

SMILES	HPGD block	HTT aggregate	JMJD2E inh	ALDH1A1 block	CBFb-RUNX1 inh	HTT cytoprotect
CSC1=Nc2sc3c(c2C2=NCCN12)CCCC3	x	29.3%	-29.5%	14.1µM*	-0.7%	-8.7%
CCSc1ccccc1C(=O)NCc1ccco1	12.6µM*	-3.2%	-0.7%	2.4%	1.0%	8.2%
O=c1nc(N/N=C/c2ccccn2)cn[nH]1	x	8.91µM*	10µM*	-4.7%	u	-151.5%
COC(=O)CCCCC(=O)OC	-1.3%	x	x	-6.0%	u	-4.0%
Cc1cnc(C(=O)Nc2ccc(C(=O)N3CCCCC3)cc2)cn1	0.282µM*	7.3%	-0.2%	-3.3%	9.9%	-5.5%
Cn1ncc(Br)c1C(=O)N/N=C/c1ccc(OS(=O)(=O)c2ccccc2)cc1	-7.6%	-0.6%	-3.1%	25.1µM*	4.5%	11.1%[10 µM]
O=C(c1sccc1Cl)N1CCN(Cc2ccc3c(c2)OCO3)CC1	x	-27.1%[9.22 µM]	2.9%	u	-6.8%	-3.2%[10 µM]
O=c1c2cccc3c2c(nn1CN1CCOCC1)-c1ccccc1-3	u	u	u	u	4.6%	-44.1%
CN(Cc1ccccc1)c1nc(CN2CCOCC2)nc2scc(-c3ccccc3)c12	-13.5%	-26.1%	-22.9%	5.0%	-23.2%	2.6%[10 µM]
O=C(NNC(=O)c1cc2cc(OC(F)(F)F)ccc2[nH]1)c1ccc(Cl)cc1	x	-3.1%[9.22 µM]	-4.0%	x	7.7%	3.9%[10 µM]
CN1/C(=C\C(=S)NC(=O)c2ccccc2Cl)C(C)(C)c2ccccc21	-13.7%	-17.1%	-3.1%	u	x	19.9%[10 µM]
COC(=O)c1cccc(-n2c(CCC(=O)O)ccc2-c2cccs2)c1	x	-13.6%[9.22 µM]	25.1µM*	3.98µM*	5.6%	10.9%[10 µM]
Cc1cc(NC(=O)c2cccc(S(=O)(=O)N3CCCC3)c2)no1	-15.7%	-15.4%	5.7%	35.5µM*	6.4%	-17.9%[0.074 µM]
Cc1ccccc1N=Nc1ccc(O)c2ncccc12	-4.8%	2.51µM*	-25.0%	12.4%	-6.3%	-49.6%[10 µM]
CC1CCc2c(sc(NC(=O)Cn3nc(C(F)(F)F)c4c3CCCCC4)c2C#N)C1 (stereo not given)	35.5µM*	-7.1%	-5.0%	25.1µM*	3.4%	-27.8%
COc1ccc(Nc2c3c(c(C#N)c4nc5ccccc5n24)CCC3)cc1	1.26µM*	8.5%	3.4%	u	-2.1%	1.5%
Cc1cc(C)n(C(=O)CCC(=O)NCc2ccccc2)n1	-9.8%	4.4%	-1.2%	u	4.4%	9.4%
O=C(O)c1ccc(NC2=C(N3CCOCC3)C(=O)c3ccccc3C2=O)cc1	-12.3%	-13.1%	-29.6%	18.9µM*	-0.6%	8.8%[10 µM]
CN1CCN(C(=O)c2ccc(COc3ccc(Cl)cc3Cl)cc2)CC1	2.82µM*	-22.9%	2.9%	11.8%	-3.7%	-2.0%[10 µM]
CCOc1cccc(/C=N/Nc2ccc(S(=O)(=O)N(CC)CC)cn2)c1O	-5.6%	1.41µM*	-17.1%	4.2%	u	-65.6%[10 µM]
C=CCc1ccccc1OCCOc1ccc([N+](=O)[O-])cc1/C=N/NC(N)=O	x	-1.3%	2.9%	-8.8%	1.4%	-13.3%
CC(=O)Oc1c(C)cc(Cl)cc1C(=O)Nc1ccc([N+](=O)[O-])cc1Cl	-3.3%	0.251µM*	5.3%	13.6%	5.4%	-58.5%[10 µM]
CCC(C)NC(=O)C(=O)NCc1ccccn1 (stereo not given)	x	x	-1.7%	8.8%	1.0%	x
Cc1ccc(CNC(=O)c2sccc2-n2cccc2)cc1	12.6µM*	2.9%	1.1%	u	-1.2%	3.8%[0.074 µM]
CN(C)C1CCN(CCCOc2ccc(-c3ccc(C#N)cc3)cc2)C1 (stereo not given)	x	x	x	x	-0.5%	x
SMILES	HPGD block	HTT aggregate	JMJD2E inh	ALDH1A1 block	CBFb-RUNX1 inh	HTT cytoprotect
O=C(NC1CCCC1)c1cc2c(ccc3ccccc32)o1	u	11.2µM*	u	u	-0.6%	-37.8%
CCOCCCn1c(C)nc2c(c1=O)c1nc3ccccc3nc1n2-c1ccc2c(c1)OCCO2	x	-4.2%[9.22 µM]	-1.8%	-10.3%	-1.8%	-5.6%[10 µM]
Cc1ccc(CN2CCN(/N=C/C=C/c3ccccc3[N+](=O)[O-])CC2)cc1	x	u	u	6.31µM*	x	-4.7%[10 µM]
O=C(O)C1CCCN1c1ncccn1 (stereo not given)	-9.9%	-10.2%	-7.9%	15.0%	5.5%	17.0%
Cc1ccc(O)c2ncccc12	x	u	x	x	x	-54.5%
Cc1nc2c(=O)n(-c3ccc(F)c(Cl)c3)nc(C)c2s1	x	-7.2%[9.22 µM]	-2.5%	-0.7%	1.0%	6.4%[10 µM]
CCOP(=O)(OCC)/C(C#N)=C/c1c[nH]c2ccccc12	x	11.0%[9.22 µM]	4.9%	10.1%	-3.4%	0.0%[10 µM]
CCC(=O)NC(=S)NNC(=O)c1ccc(OC)cc1	-28.6%	u	-22.4%	39.8µM*	-4.1%	u
O=C(/C=C/c1ccccc1)N1CCN(Cc2nc3ccccc3c(=O)[nH]2)CC1	31.6µM*	-14.0%	-1.0%	u	2.9%	-36.7%
COc1ccc(S(=O)(=O)Nc2cc(OC)cc3cccnc23)cc1	x	x	x	x	5.9%	x
CC(C)Cn1nnnc1S(=O)(=O)Cc1cccc(C#N)c1	-29.3%	x	-8.4%	3.55µM*	3.8%	u
COc1cc2c(cc1OC)CN(CC(=O)NC(=O)NC1CCCCC1)CC2	x	15.0%	u	u	-10.8%	-16.7%
CC(=O)N1CCC[C@@]2(CCN(c3ccncc3)C2)C1	-1.3%	x	x	-5.3%	x	25.8%
COc1ccc(-c2cc(C(=O)OCC(=O)c3cccc([N+](=O)[O-])c3)c3cc(C)ccc3n2)cc1	-2.2%	3.9%	u	11.8%	4.8%	7.6%[10 µM]
NS(=O)(=O)c1ccc(NC(=O)C(=O)NCCC(=O)O)cc1	x	-5.0%[9.22 µM]	2.7%	u	16.3%	6.8%[10 µM]
Cc1nc(NC(=O)c2ccco2)sc1-c1csc(Nc2ccc(Cl)cc2Cl)n1	u	-1.7%	u	-7.1%	-3.6%	-96.3%
Fc1ccc(/C=C2\CCCC3=C2NC(=S)NC3c2ccc(F)cc2)cc1 (stereo not given)	25.1µM*	28.5%	-11.7%	u	-7.9%	26.4%[10 µM]
